KKLEB cytotox: CF airway cell cytotoxicity counter-screen; KKLEB CF airway cells viability, ATPlite luminescence, overnight; hits give low values; cells stimulated with P. aeruginosa culture filtrate; activity change (cytotoxicity), % at 5 µM; 0.36% of 360,000 active;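 active = corrected activity change at or below -50% at 5 µM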
HIF-2a block: inhibitors of HIF-2a. inhibition, % at 18.8 µM. 786-0 RCC cells HIF-2a reporter, luciferase luminescence, overnight. 0.72% of 360,000 active;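 active = inhibition of the luminescence signal of 40% or more relative to plate controls, in a single-dose primary screen at 18.75 µM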
Peg3 prom inh: Peg3 promoter activity inhibition; inhibition, % at 20 µM; HeLa PEG-Prom luciferase reporter, luminescence, overnight; 1.7% of 360,000 active;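 active = inhibition of at least 50% at 20 µM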
CF NFkB inh: inhibitors of cystic fibrosis induced NF-kB. 0.86% of 360,000 active. inhibition, % at 5 µM. KKLEB NF-kB-GFP reporter, PAF-induced, GFP fluorescence overnight. AID 588850;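 active = at least 50% inhibition at 5 µM, scaled per plate between neutral and stimulator controls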;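 note: PAF is a Pseudomonas aeruginosa culture filtrate used as stimulus; plate controls were PAF-stimulated DMSO wells for no effect and unstimulated DMSO wells for full effect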
TWEAK-Fn14 inh: inhibitors of TWEAK-Fn14 interaction signaling. TWEAK-stimulated Fn14 reporter cells, luciferase luminescence, 8 h. inhibition, % at 10 µM. 2% of 360,000 active; in the data active = inhibition above about 50%
TROY NFkB inh: blocks TROY-dependent signaling in reporter cells | Q293 LMP1-TROYcd NF-kB luciferase reporter, 4 h | inhibition, % at 10 µM | 0.98% of 360,000 active;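 active = compounds whose plate-normalised and pattern-corrected inhibition of the luciferase reporter signal at the single screening dose is 50% or more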
Starred values were filed as active, the others as inactive. An excerpt weighted towards active compounds, which were near 4% of everything screened.

For O=C(O)/C=C/c1cnn(-c2ccccc2)c1 the results were KKLEB cytotox -2, HIF-2a block 5, Peg3 prom inh -11, CF NFkB inh 20, TWEAK-Fn14 inh 67* and TROY NFkB inh 8.
Screening N#C/C(=C/c1ccc(O)c(O)c1)C(=O)NCc1ccc(Cl)cc1 returned KKLEB cytotox 7, HIF-2a block 5, Peg3 prom inh 24, CF NFkB inh -16, TWEAK-Fn14 inh -7 and TROY NFkB inh 0.
Screening COc1cccc2c1C(=O)c1c(O)c3c(c(O)c1C2=O)C[C@@](O)(C(=O)CO)C[C@@H]3O[C@H]1C[C@H](N)[C@@H](O)[C@H](C)O1 returned KKLEB cytotox -54*, HIF-2a block 4, Peg3 prom inh 94*, CF NFkB inh 70*, TWEAK-Fn14 inh 88* and TROY NFkB inh -3.
Screening CN(C)CCCN(C(=O)c1cc(-c2cccs2)nc2ccccc12)c1nc2ccc(F)cc2s1 returned KKLEB cytotox -34, HIF-2a block -13, Peg3 prom inh 112*, CF NFkB inh 43, TWEAK-Fn14 inh -14 and TROY NFkB inh 2.
For CN(C)/N=C/c1ccc(OC(=O)c2cccc([N+](=O)[O-])c2)cc1 the results were KKLEB cytotox 1, HIF-2a block 0, Peg3 prom inh -7, CF NFkB inh -7, TWEAK-Fn14 inh -8 and TROY NFkB inh -12.
`COc1ccc(C(=S)N2CCOCC2)cc1OC(=O)c1ccc([N+](=O)[O-])cc1[N+](=O)[O-]` gave KKLEB cytotox 5, HIF-2a block 0, Peg3 prom inh 20, CF NFkB inh -17, TWEAK-Fn14 inh 100* and TROY NFkB inh 44.
Screening COC1(OC)N=C(N)C2(C#N)C(c3ccc(F)cc3)C12C#N (configuration not stated) returned KKLEB cytotox 10, HIF-2a block 12, Peg3 prom inh 3, CF NFkB inh -1, TWEAK-Fn14 inh -10 and TROY NFkB inh 15.
Screening COc1ccc(OC)c(NC(=O)NCc2cccnc2)c1 returned KKLEB cytotox 1, HIF-2a block 2, Peg3 prom inh 7, CF NFkB inh 26, TWEAK-Fn14 inh -13 and TROY NFkB inh -1.
For CC(C)N(C(=O)N1CCN(c2ccnc3cc(Cl)ccc23)CC1)C(C)C the results were KKLEB cytotox -3, HIF-2a block 20, Peg3 prom inh 54*, CF NFkB inh 3, TWEAK-Fn14 inh 19 and TROY NFkB inh 26.
For CCOC(=O)c1cnc2c(ccc3ccccc32)c1NCCCN(C)C the results were KKLEB cytotox -26, HIF-2a block -248, Peg3 prom inh -134, CF NFkB inh 4, TWEAK-Fn14 inh -70 and TROY NFkB inh -103.
Screening Cc1nn(-c2ccccc2)c(Cl)c1/C=N/NC(N)=O returned KKLEB cytotox -13, HIF-2a block -88, Peg3 prom inh -23, CF NFkB inh -8, TWEAK-Fn14 inh -26 and TROY NFkB inh -47.
`O=C(CCN1CCOCC1)c1ccc(N2CCCCC2)cc1` gave KKLEB cytotox -16, HIF-2a block -57, Peg3 prom inh -25, CF NFkB inh 20, TWEAK-Fn14 inh 55* and TROY NFkB inh 7.
`CN(C)CCCN(C(=O)c1ccc(C(=O)c2ccccc2)cc1)c1nc2cc3c(cc2s1)OCCO3` gave KKLEB cytotox -28, HIF-2a block -70, Peg3 prom inh -27, CF NFkB inh 24, TWEAK-Fn14 inh -38 and TROY NFkB inh -17.
For Cc1ccc(NC(=O)Cn2nc(C(=O)O)c3ccccc3c2=O)cc1S(=O)(=O)N1CCOCC1 the results were KKLEB cytotox 12, HIF-2a block 4, Peg3 prom inh 6, CF NFkB inh -8, TWEAK-Fn14 inh -28 and TROY NFkB inh -9.
COc1cc(C(=O)Nc2ccc3c(c2)Cc2cc(NC(=O)c4cc(OC)c(OC)c(OC)c4)ccc2-3)cc(OC)c1OC was read as KKLEB cytotox -77*, HIF-2a block 5, Peg3 prom inh 23, CF NFkB inh 68*, TWEAK-Fn14 inh -39 and TROY NFkB inh 15.
Cn1c(-c2ccccc2)c(C(=O)CCl)c2ccccc21 was read as KKLEB cytotox -86*, HIF-2a block 28, Peg3 prom inh 55*, CF NFkB inh 98*, TWEAK-Fn14 inh 37 and TROY NFkB inh 12.
CCN(c1cccc(C)c1)S(=O)(=O)c1cc2c3c(c1)CCC(=O)N3CCC2 was read as KKLEB cytotox 1, HIF-2a block -9, Peg3 prom inh 6, CF NFkB inh 4, TWEAK-Fn14 inh 11 and TROY NFkB inh 8.

Screens from PubChem.
